High-throughput results deposited in PubChem BioAssay by several laboratories.
Anthrax LF prot – anthrax lethal factor protease inhibition | 360,000 tested, 0.12% active | multiplex microsphere protease cleavage assay, LF | AID 588501 | inhibition, % at 10 µM | P15917; further: plate controls were buffer without enzyme for full effect and enzyme alone for no effect
Bead autofluor – compound fluorescence in toxin protease inhibitor counterscreen. compound autofluorescence counterscreen, microsphere flow cytometry; hits give high values. fluorescence intensity (no concentration beside the values). 360,000 tested, 3.1% active; in the data active means fluorescence intensity above about 16000; inconclusive means no clear call, values can overlap the other calls
Mtb FBA inh – inhibits M. tuberculosis FBA enzyme | AID 588726 | P9WQA3 | inhibition, % at 1 µM | purified M. tuberculosis FBA, fluorescence read-out | 360,000 tested, 2.3% active; in the data active means inhibition above about 27%;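 further: 0% = vehicle and 100% = reference inhibitor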
BoNT A protease – BoNT A light chain protease inhibition; 360,000 tested, 0.17% active; inhibition, % at 10 µM; multiplex microsphere protease substrate cleavage, flow cytometry; further: plate controls were buffer without enzyme for full effect and enzyme alone for no effect
BoNT F protease – inhibitors of Botulinum neurotoxin F light chain protease. Multiplex microsphere protease cleavage assay, flow cytometry. inhibition, % at 10 µM. 360,000 tested, 0.22% active. AID 588497; in the data active means inhibition above about 35%, passing the limit was not always enough; inconclusive means no clear call, values can overlap the other calls; further: plate controls were buffer without enzyme for full effect and enzyme alone for no effect
GDH-TPI counter – GDH-TPI coupled enzyme inhibition counter-screen | GDH-TPI coupled enzyme counterscreen, NADH absorbance | inhibition, % at 4.8 µM | 360,000 tested, 1.2% active; in the data active means inhibition above about 30%;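 further: 0% = DMSO wells and 100% = wells lacking the enzyme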
Active calls of the source: *; ? = inconclusive; . = not tested or not shown; + = active, no number. Sampled rows, rich in hits. Any-hit rate of the full collection: about 6.6%. Unless noted, no stated cut-off is given here; in the data, active means inhibition above about 30%; inconclusive means no clear call, values can overlap the other calls; inactive means below that.

SMILES	Anthrax LF prot	Bead autofluor	Mtb FBA inh	BoNT A protease	BoNT F protease	GDH-TPI counter
CC(=O)Nc1ccc2c(c1)nc1n2CCOC1	-2	24292*	0	?	-4	-9
CN(c1cccc(F)c1)c1cc2c(c3c1ccn3C)C1CCC2O1 (stereo unspecified)	1	7513	4	-1	-9	.
CN(C)c1nc(N)c([N+](=O)[O-])c(NCCO)n1	3	8889	-2	0	-2	51*
CC(C)Cc1nc2sc3c(NCc4ccco4)ncnc3c2c2c1COC(C)(C)C2	8	10411	4	-1	-14	11
Nc1cc(=O)[nH]c(SCC(=O)NC2CCCCCCC2)n1	-1	2917	4	0	-3	7
O=C(NCC1COc2ccccc2O1)c1ccc(Cl)c(S(=O)(=O)N2CCCC2)c1 (stereo unspecified)	-9	3641	4	0	-4	16
CCc1n[nH]c2c1/C(=N/O)CCC2	-5	2930	0	0	-8	-6
CCn1cc(C(=O)NCc2ccc3c(c2)OCO3)c(=O)c2cc(S(=O)(=O)N3CCOCC3)ccc21	0	21213*	1	?	-10	15
COc1ccc(CC(NC(C)=O)C(=O)N2CCN(C(=O)Nc3ccc(Cl)cc3)CC2)cc1OC (stereo unspecified)	-8	22516*	1	1	-1	-5
CC(=O)Nc1cccc(Oc2cnc3ccccc3n2)c1	-16	18766*	-2	3	2	-5
CC1(C)C2CC=C(CN3CCC(O)CC3)C1C2 (stereo unspecified)	-2	16149*	4	?	0	0
CCOc1ccc(-n2c([S-])c(C(=O)Nc3ccc(S(=O)(=O)N4CCOCC4)cc3)[n+]3cc(C(N)=O)ccc23)cc1	-9	3733	10	1	-3	39*
O=C(O)COc1ccc2c(-c3ccccc3)cc(=O)oc2c1	-6	3283	1	0	0	24
O=C(CCN1C(=O)c2ccccc2C1=O)NCCC1=CCCCC1	-16	20662*	1	8	8	0
COc1ccc(N(CC(=O)NCC2CCCO2)S(=O)(=O)c2ccc(C)cc2)cc1OC (stereo unspecified)	0	16225*	0	0	-1	6
CN(C)S(=O)(=O)c1cccc(NC(=O)COC(=O)/C=C/c2ccc(Br)o2)c1	-2	4638	0	0	-2	39*
CN(C)c1ccc(C2N(c3ccc(F)cc3)C(=O)C3CCCN32)cc1 (stereo unspecified)	-7	5761	-1	0	-2	40*
Cc1ccc(C(=O)Nc2nnc(S(=O)(=O)N3CCCCCC3)s2)cc1	-3	4432	3	-1	-10	17
O=C(/C=C/c1ccccc1Cl)Nc1cccnc1	2	3124	-2	-1	-14	6
O=C1OCCN1C(=O)[C@H]1[C@H](c2ccccc2)C(c2ccccc2)=NN1c1ccccc1	-2	3556	10	0	4	4
CC(C)(OC1OC(CO)C(O)C(O)C1O)[C@H]1Oc2ccc3ccc(=O)oc3c2[C@H]1O (stereo partly specified)	4	4192	117*	0	-1	28
CCN(CC)C(=O)C1=C(C)N(Cc2ccccc2)C(=O)C(CC(=O)NCC2CCCCC2)C1 (stereo unspecified)	4	3873	-2	0	7	6
Cc1ccc(-n2c(=S)[nH]c3sc4c(c3c2=O)CCc2ccccc2-4)cc1	0	2349	-2	0	0	-3
O=C(NCCCn1ccnc1)c1ccco1	-4	24362*	1	-4	-6	4
CCOC(=O)Nc1ccc(S(=O)(=O)Nc2nccc(C)n2)cc1	?	?	3	?	?	1
SMILES	Anthrax LF prot	Bead autofluor	Mtb FBA inh	BoNT A protease	BoNT F protease	GDH-TPI counter
Cn1c(=O)n(C)c2cc3[nH]cnc3cc21	-12	3655	3	1	17	-3
O=C(c1ccccc1)c1ccc(OCC(O)CN2CCN(S(=O)(=O)N3CCCCC3)CC2)cc1 (stereo unspecified)	0	23589*	1	0	2	-1
COc1cc(Br)cc2cc(C(=O)NCC3CCCO3)c(=O)oc12 (stereo unspecified)	-1	22610*	2	?	-3	4
CCOc1ccc(Cl)cc1-c1cc(C(=O)NCc2cccc(C(F)(F)F)c2)[nH]n1	-3	3719	-1	0	-4	-13
Fc1ccc(CSc2nncn2NCc2ccccc2)cc1	2	21851*	-1	0	-2	0
COc1ccc(OC)c(C2=NOC(C(=O)Nc3cccc(C(C)=O)c3)C2)c1 (stereo unspecified)	0	23110*	4	0	2	3
O=C(NCCNC(=O)c1cc(OCC(F)(F)F)ccc1OCC(F)(F)F)Nc1cccc(C(F)(F)F)c1	0	24354*	0	?	-8	5
CCC(=O)/C=C1/Sc2ccc(OC)cc2N1CC	2	7869	-1	1	2	35*
CSc1ccc(C(=O)N2CCC(CCC(=O)NC3CC3)CC2)cc1	3	5125	0	4	0	-9
N#Cc1nc(-c2cccs2)oc1NCc1ccc2c(c1)OCO2	-8	3291	112*	2	14	27
Cc1cc(C(=O)NCc2cccs2)c(C)o1	-3	19810*	0	0	-1	-9
CN(CC(=O)Nc1ccccc1Cl)C(=O)C1CCN(C(=O)c2ccc(F)cc2)CC1	-4	6841	-1	-2	-5	-5
NC(=O)c1c(NC(=O)C2CCCO2)sc2c1CCCC2 (stereo unspecified)	2	2217	-1	0	2	7
Cc1cccc(NC(=O)c2ccc3[nH]c(=O)c(=O)[nH]c3c2)n1	1	5811	6	-1	-3	32*
CC(=O)Oc1c(Cl)c(N2CCOCC2)c(OC(C)=O)c2ccccc12	-3	17480*	1	-2	-4	10
Cc1ccc(S(=O)(=O)Oc2ccc(C)cc2/C=N/N=C2\NC(=O)C(C)S2)cc1 (stereo unspecified)	1	4665	-1	-1	11	38*
COn1c(SCc2cccc(Cl)c2)nc2ccccc2c1=O	-2	17254*	-3	-2	-10	-1
CCOC(=O)C(CCSC)NC(=O)CN (stereo unspecified)	-1	22429*	0	0	-2	3
Cc1ccccc1S(=O)(=O)/N=C(/Nc1nc2ccccc2s1)c1ccccc1	-6	2977	3	-1	-4	44*
CCOc1ccc2nc(NC(=O)Nc3ccccc3)sc2c1	-1	3749	0	0	5	-5
O=C(NCCC1=CCCCC1)c1coc(=O)c(Br)c1	-2	4306	14	1	1	39*
COc1ccc(O)c(CN2CCN(C/C=C/c3ccccc3)CC2)c1	-1	24344*	2	-1	-3	1
